Test results reported in article PMC4336329 (PLoS ONE, 2015).
Out of some 310,000 compounds screened, about 14,000 (4.5%) showed an effect of 50% or more. The effect is printed as a negative number. This excerpt belongs to a sample that is enriched for strong results.

biological target: human ether-à-go-go-related gene (hERG) potassium channel (human, UniProt Q12809); test: primary screen, population patch clamp on CHO cells stably expressing hERG; higher = less effect of the substance
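Also: peak tail current of the secondary pulse compared with the same well before compound.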

Sequence of human ether-à-go-go-related gene (hERG) potassium channel (Q12809 whole entry, looked up): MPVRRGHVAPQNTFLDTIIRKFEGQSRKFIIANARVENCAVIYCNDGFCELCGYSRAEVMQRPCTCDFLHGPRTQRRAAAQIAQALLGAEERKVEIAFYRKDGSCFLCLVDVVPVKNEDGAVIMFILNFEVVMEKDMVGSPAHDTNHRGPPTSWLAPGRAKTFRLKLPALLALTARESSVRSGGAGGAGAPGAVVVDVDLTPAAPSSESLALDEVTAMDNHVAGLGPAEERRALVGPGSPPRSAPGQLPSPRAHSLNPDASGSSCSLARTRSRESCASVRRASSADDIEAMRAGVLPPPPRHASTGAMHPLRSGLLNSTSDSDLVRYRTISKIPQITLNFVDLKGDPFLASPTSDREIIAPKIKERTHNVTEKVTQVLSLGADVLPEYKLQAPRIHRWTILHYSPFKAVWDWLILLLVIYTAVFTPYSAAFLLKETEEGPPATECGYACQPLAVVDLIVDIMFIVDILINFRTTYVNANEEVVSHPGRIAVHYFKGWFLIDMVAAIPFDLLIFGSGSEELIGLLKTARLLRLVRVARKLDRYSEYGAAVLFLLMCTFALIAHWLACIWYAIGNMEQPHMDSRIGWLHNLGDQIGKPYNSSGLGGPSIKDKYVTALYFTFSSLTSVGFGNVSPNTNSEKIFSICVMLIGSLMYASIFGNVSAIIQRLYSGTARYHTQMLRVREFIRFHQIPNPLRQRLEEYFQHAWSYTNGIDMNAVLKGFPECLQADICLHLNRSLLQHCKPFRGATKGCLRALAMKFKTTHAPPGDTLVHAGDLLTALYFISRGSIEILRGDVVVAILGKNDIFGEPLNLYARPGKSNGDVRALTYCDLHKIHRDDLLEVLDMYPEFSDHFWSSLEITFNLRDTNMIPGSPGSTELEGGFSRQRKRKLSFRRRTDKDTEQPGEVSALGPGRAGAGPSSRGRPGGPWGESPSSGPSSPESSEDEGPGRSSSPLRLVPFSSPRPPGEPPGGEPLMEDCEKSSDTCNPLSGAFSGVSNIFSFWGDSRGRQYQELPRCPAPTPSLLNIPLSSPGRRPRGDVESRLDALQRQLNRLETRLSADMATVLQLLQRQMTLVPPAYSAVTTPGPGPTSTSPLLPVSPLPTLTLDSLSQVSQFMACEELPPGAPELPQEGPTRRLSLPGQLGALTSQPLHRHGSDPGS

Row | Compound | hERG current change (%, negative = inhibition) at 10uM [%]
1 | COc1ccc(S(=O)(=O)N2CCN(C(=O)NC3CCCCC3)CC2)cc1OC | -17.7
2 | Cc1ccc(/C=C2/C(=O)NC(=O)N(Cc3ccc(F)cc3)C2=O)o1 | 19.6
3 | O=C(CCl)N=c1sccn1Cc1ccccc1Cl | -5.61
4 | CCc1nn(CCCC(=O)Nc2ccc(C)c(C)c2)c(=O)c2cc3occc3n12 | 4.15
5 | Cc1csc(NC(=O)CSc2ccc(-c3ccccn3)nn2)n1 | -73.6
6 | COc1ccccc1NC(=S)NC(=O)C(C)C | -21.8
7 | Cc1ccccc1Cn1c(-c2ccc(=O)[nH]c2)nc2ccccc21 | -11.4
8 | O=C(CCCC(=O)N(CC(=O)NC1CCCC1)c1ccc(F)c(Cl)c1)Nc1ccccn1 | -9.24
9 | CCOCCCNC(=O)c1cc2c(=O)n3ccccc3nc2s1 | -7.05
10 | CCNc1c2c(nc3ccccc13)CC(C)(C)CC2=O.O=C(O)C(=O)O | -69.9
11 | CC(=O)c1ccc(OC(=O)Cc2cccc3ccccc23)cc1 | 3.13
12 | Nc1ccc(NC(=O)c2ccco2)c(Cl)c1 | 12.9
13 | COc1ccc(C[C@H]2CN3C(=NC[C@@H]3C)N2CCNC(=O)CCC2CCCCC2)cc1 | -69
14 | COc1ccc(C(=O)[C@H]2[C@H]3C(=O)N(c4ccccc4)C(=O)[C@H]3C3C=CC=NN32)cc1 (stereo partly drawn) | 4.94
15 | O=C(NCc1cccnc1)c1sc2cc(Cl)ccc2c1Cl | -55.4
16 | CCn1ncc(Br)c1C(=O)Nc1ccc(Cl)cn1 | -7.49
17 | CCCCn1c(O)c(/C(CC)=N/N2CCCCC2c2cccnc2)c(=O)[nH]c1=S (stereo not drawn) | -27
18 | CCCCn1c(=O)[nH]c(=O)c2c1nc(-c1ccc(-c3ccccc3)cc1)n2C | 20.2
19 | CCCCCCCCCCOC(=O)Cn1c(COc2ccccc2C)[n+](C)c2ccccc21.[Cl-] | -72.5
20 | COc1ccc(NC2CC(=O)NC2=O)cc1 (stereo not drawn) | 5.24
21 | Cl.N=c1n(CCO)c2ccccc2n1Cc1ccc(Cl)cc1 | -40.1

Row | Compound | hERG current change (%, negative = inhibition) at 10uM [%]
22 | CN(C)CCn1c2c(c(SCC(=O)Nc3ccccc3C(F)(F)F)nc1=O)CCCC2 | -18.4
23 | Cc1ccc(S(=O)(=O)NCC(=O)OCC(=O)c2ccc(Br)s2)cc1 | -52.7
24 | Cn1c(=O)c2c(SCC(N)=O)nc(CC(C)(C)C)nc2n(C)c1=O | -10.5
25 | C=CCn1c(SCC(=O)Nc2ccc3c(c2)OCO3)nnc1-c1ccccc1 | -34.7
26 | CC(C)n1c(SCC(=O)N2CCCC2)nc2c1c(=O)n(C)c(=O)n2C | -5.03
27 | O=C(CNCC1CCCO1)Nc1ccccc1N1CCCCCC1.O=C(O)C(=O)O (stereo not drawn) | -6.51
28 | NC(=O)Cn1cc(C(=O)c2cccs2)c2ccccc21 | -2.95
29 | CC(Nc1nc(-c2ccccc2O)nc2ccccc12)c1ccccc1 (stereo not drawn) | 5.73
30 | O=C(CCc1ccccc1Cl)NC1CCCN(c2ccc(C(F)(F)F)cn2)C1 (stereo not drawn) | 13.4
31 | CC(C)C(C)NC(=O)CSc1ccc(S(=O)(=O)N2CCOCC2)cn1 (stereo not drawn) | -1.56
32 | COc1ccc(CCNCc2ccncc2)cc1.O=C(O)C(=O)O | -13.7
33 | COc1ccc(S(=O)(=O)N2CCN(C(=O)c3ccc(C)o3)CC2)cc1 | -5.16
34 | COc1ccc(CN2CCCC(C(=O)Nc3cccc(-n4cccn4)c3)C2)cc1 (stereo not drawn) | -58.9
35 | O=C(CSc1ccc(-c2ccco2)nn1)c1ccccc1 | -9.74
36 | CC(C)(C)c1csc(NC(=O)c2cccs2)n1 | -16.3
37 | O=C(CN1CCCC1)NC(c1ccccc1)c1ccccc1.O=C(O)C(=O)O | -34.7
38 | CC(C)(C)OC(=O)N1CCCN(C(=O)Nc2cccc(Cl)c2)CC1 | -4.88
39 | O=C(C1CCCO1)N1CCN(C(=S)NC2CC2)CC1 (stereo not drawn) | 23
40 | Fc1ccc(CNCCC(Cc2ccccc2)c2ccco2)cc1 (stereo not drawn) | -54.3
41 | NS(=O)(=O)c1ccc(CCNC(=S)NC2CCCC2)cc1 | 11.2
42 | CCN(CC(=O)Nc1cc(Cl)ccc1C)C(=O)COc1cccc2c1OC(C)(C)C2 | -4.2
